Gal4-VP16 FLuc: inhibits Gal4-VP16 luciferase reporter, ROR gamma counter-screen; Drosophila S2 Gal4-VP16 UAS-luciferase, luminescence, 20 h; Potency, µM (series often up to 53.6 µM), actives largely listed as inhibitors; actives 3.5% (n = 310,000); AID 2546;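 also: Gal4-VP16 expression switched on by copper sulfate through the metallothionein promoter; nearly all actives have a fitted effect of over 50% in size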
ELG1 DNA repair: inhibitors of ELG1-dependent DNA repair in HEK293T cells. Potency, µM (top dose mostly 46.1 µM), actives largely listed as inhibitors. HEK293T ELG1-luciferase reporter, luminescence, 16 h; DNA damage induced by 5-fluorouridine. actives 2.3% (n = 330,000). AID 504467; also: nearly all actives have a fitted effect of over 55% in size
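HEK293T cells expressing luciferase-tagged ELG1 (2,000/well) received 5-Fluorouridine plus compound or DMSO for 16 hr at 37 °C. Luciferase was read by ONE-Glo luminescence after 30 min at room temperature.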
MCF10A rerep: DNA re-replication induction in MCF 10a cells; actives 2.9% (n = 350,000); AID 624296; Potency, µM (top dose mostly 46.1 µM), actives largely listed as activators; MCF 10A DNA re-replication, Hoechst nuclear intensity, 48 h; also: nearly all actives have a fitted effect of over 50% in size
RORg inh: ROR gamma (mouse) transcription inhibition. P51450. Drosophila S2 Gal4-RORgamma UAS-luciferase reporter, 20 h. Potency, µM (highest dose often 53.6 µM), actives largely listed as inhibitors. actives 5.4% (n = 310,000); also: nearly all actives have a fitted effect of over 60% in size
Target sequence (P51450 whole entry, looked up, the tested form may be a part): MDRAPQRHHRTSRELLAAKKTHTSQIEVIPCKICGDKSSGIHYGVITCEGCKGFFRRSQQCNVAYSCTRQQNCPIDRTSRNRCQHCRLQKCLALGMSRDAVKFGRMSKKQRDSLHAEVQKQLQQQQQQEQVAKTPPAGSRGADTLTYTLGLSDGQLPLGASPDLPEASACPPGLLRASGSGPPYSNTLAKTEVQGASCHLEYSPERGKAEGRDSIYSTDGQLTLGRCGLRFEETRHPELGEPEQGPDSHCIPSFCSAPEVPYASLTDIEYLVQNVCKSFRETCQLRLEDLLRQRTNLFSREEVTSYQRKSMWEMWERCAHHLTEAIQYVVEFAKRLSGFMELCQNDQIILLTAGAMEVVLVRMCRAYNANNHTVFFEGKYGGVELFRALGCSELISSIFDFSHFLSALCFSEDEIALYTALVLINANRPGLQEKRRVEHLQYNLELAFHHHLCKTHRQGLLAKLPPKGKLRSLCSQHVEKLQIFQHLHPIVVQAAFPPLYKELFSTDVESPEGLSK
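Using a luciferase readout, inhibitors were identified by reduced reporter activity in Drosophila cells coexpressing a copper-inducible Gal4–ROR gamma fusion and UAS-driven Photinus luciferase, incubated 20 hr after 700 uM copper sulfate.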
SW480 rereplic: inducers of DNA re-replication in SW480 colon cancer cells; Potency, µM (highest dose often 46.1 µM), most hits filed as activators; AID 624297; actives 1.8% (n = 340,000); SW480 DNA re-replication, Hoechst DNA content imaging, 48 h; also: nearly all actives have a fitted effect of over 55% in size
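SW480 cells exposed to compounds for 48 hr at 37 C, 5% CO2, then Hoechst-stained 40 min. Nuclear DNA content imaged by fluorescence scanning (405 nm excitation, 500-530 nm emission); re-replication scored as increased high-intensity nuclei.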
Of the large screens only hits and unclear results are named; the others gave an inactive call. Rows were chosen to be rich in hits. Some 10% of all compounds tested hit in one or more screens of this group. Calls follow the shape of the dose curve; as a rule, active = well fitted curve in the direction sought with a large enough effect; inconclusive = small, poorly fitted or top-dose-only effect, or another doubt; inactive = no such curve, though single readings can be large; an effect the other way counts as inactive or inconclusive.

C=CCN1C(c2cccc(C(F)(F)F)c2)=CS/C1=C(/C#N)c1nnc(N2CCOCC2)n1-c1ccccc1	ELG1 DNA repair inconclusive, MCF10A rerep inconclusive, RORg inh inconclusive
CC(=O)N1c2cc3ccccc3cc2N(C(C)=O)c2cc3ccccc3cc21	none (no result: Gal4-VP16 FLuc, ELG1 DNA repair, RORg inh)
COc1cccc([C@@H]2Oc3ccc(Br)cc3C[C@H]2OC(=O)Nc2cc(OC)c(OC)c(OC)c2)c1	none (no result: ELG1 DNA repair, MCF10A rerep, SW480 rereplic)
Oc1ccc(Cl)cc1-c1cc(-c2ccco2)[nH]n1	Gal4-VP16 FLuc 13µM, ELG1 DNA repair inconclusive, MCF10A rerep inconclusive, RORg inh 3.5µM, SW480 rereplic inconclusive
COc1ccccc1NC1=C(N2CCCCC2)C(=O)c2ccccc2C1=O	Gal4-VP16 FLuc inconclusive, ELG1 DNA repair 1.8µM, MCF10A rerep 3.3µM, SW480 rereplic 4.6µM
O=C(CCC(=O)N1CCOc2ccccc21)N1CCCCC1	none
COc1ccccc1CNC(=O)CCNS(=O)(=O)c1ccc2[nH]c(=O)oc2c1	SW480 rereplic inconclusive
COc1ccc(C(=O)N2CCN(C(=O)c3cc(OC)c(OC)c(OC)c3)CC2)cc1	none
COC(=O)C1=CN(Cc2ccc(OC)cc2)C=C(C(=O)OC)C1c1ccsc1	ELG1 DNA repair inconclusive, MCF10A rerep inconclusive, SW480 rereplic 23µM
COc1ccc(C2CC(c3ccccc3)=NN2C(=O)c2cccs2)cc1 (stereo unspecified)	ELG1 DNA repair inconclusive
Cc1c(Br)c(O)c(Br)c(O)c1/C=N/n1c(-c2ccccc2)n[nH]c1=S	none
Cc1ccc(C)c2[nH]c(=O)c(CN(CC3CCCO3)C(=S)NCc3ccco3)cc12 (stereo unspecified)	ELG1 DNA repair inconclusive, MCF10A rerep inconclusive
O=C(CC1S/C(=N/N=C/C=C/c2ccccc2)NC1=O)Nc1ccc(Cl)c(Cl)c1 (stereo unspecified)	Gal4-VP16 FLuc 7.9µM, RORg inh 5.6µM, SW480 rereplic inconclusive
COc1ccc(C2CC(c3ccc(C(F)(F)F)cc3)=NN2c2ccc(S(N)(=O)=O)cc2)cc1 (stereo unspecified)	MCF10A rerep inconclusive, SW480 rereplic 0.52µM (no result: Gal4-VP16 FLuc, RORg inh)
Cc1ccnc(SCC(=O)c2cc3ccccc3o2)n1	Gal4-VP16 FLuc inconclusive, ELG1 DNA repair inconclusive, RORg inh inconclusive
Cc1ccc(S(=O)(=O)C(NC(=O)c2ccccc2)=C(Cl)Cl)cc1	MCF10A rerep 6.5µM, SW480 rereplic inconclusive (no result: Gal4-VP16 FLuc, ELG1 DNA repair, RORg inh)
Cc1cccc(N2CCN(C(=O)c3ccncc3)CC2)c1C	ELG1 DNA repair inconclusive, MCF10A rerep inconclusive, SW480 rereplic 12µM
Cn1c(CNC(=O)CNC(=O)Cc2ccccc2)cc(=O)n(C)c1=O	SW480 rereplic inconclusive
Cc1ccc(S(=O)(=O)N2CCOCC2)cc1C(=O)OCCOc1cccc(Cl)c1	ELG1 DNA repair inconclusive (no result: Gal4-VP16 FLuc, RORg inh)
COc1ccc(COC(=O)c2cccc(S(=O)(=O)N3CCN(C(C)=O)CC3)c2)cc1F	none (no result: Gal4-VP16 FLuc, RORg inh)
Cc1ccccc1Cn1cc(CCC(=O)N2CCOCC2)c2ccccc21	none
OC(c1ccc(Cl)cc1)c1nccc2ccccc12 (stereo unspecified)	Gal4-VP16 FLuc inconclusive
COc1ccc(NC(=O)c2sc3nc(C)cc(C)c3c2N)cc1	ELG1 DNA repair inconclusive, MCF10A rerep inconclusive, SW480 rereplic inconclusive
O=C(CSc1nnc(-c2ccc(Cl)cc2)n1CC1CCCO1)NC1CCS(=O)(=O)C1 (stereo unspecified)	MCF10A rerep 1.2µM, SW480 rereplic inconclusive
CC(/C=N/NC(=O)CSc1nc2ccccc2n1C)=C\c1ccco1	MCF10A rerep 21µM, SW480 rereplic inconclusive
C/C(=N\O)c1ccc(Cl)c(Cl)c1	none
Cc1ccc(-c2csc(NC(=O)c3ccc([N+](=O)[O-])o3)n2)cc1	Gal4-VP16 FLuc inconclusive, MCF10A rerep 4.11µM, SW480 rereplic 6.51µM
COc1cccc(-c2cncnc2Nc2ccccc2)c1	none (no result: ELG1 DNA repair, MCF10A rerep, SW480 rereplic)
Oc1ccc2ccc(Cl)cc2c1	none (no result: Gal4-VP16 FLuc, ELG1 DNA repair, RORg inh)
Cn1nnnc1SCC(=O)Nc1nc(-c2ccccc2)c(-c2ccccc2)o1	Gal4-VP16 FLuc inconclusive, ELG1 DNA repair inconclusive, MCF10A rerep inconclusive, RORg inh 10µM
CN1CCC(=C2c3ccccc3Sc3ccccc32)CC1	Gal4-VP16 FLuc inconclusive, MCF10A rerep 27µM, SW480 rereplic inconclusive (no result: ELG1 DNA repair)
COc1ccc(C2=NN(CCC(=O)NCC3CCCO3)C(=O)CC2)cc1 (stereo unspecified)	none
CCOc1ccc2nc(SCC(=O)N(CCOC)c3c(N)n(Cc4ccccc4)c(=O)[nH]c3=O)[nH]c2c1	none (no result: Gal4-VP16 FLuc, RORg inh)
Cc1cccc(C)c1NC(=O)c1nc(S(=O)(=O)Cc2ccccc2)ncc1Cl	Gal4-VP16 FLuc 5µM, ELG1 DNA repair inconclusive, MCF10A rerep inconclusive, RORg inh 10µM, SW480 rereplic inconclusive
NS(=O)(=O)c1ccc(CCNC(c2ccccc2)c2ccccc2)cc1	MCF10A rerep inconclusive
COC(=O)c1ccc(Oc2nc(Nc3ccc(C)c(C)c3)nc(N(C)C)n2)cc1	ELG1 DNA repair 21µM, SW480 rereplic inconclusive
Cn1c2c(c(=O)n(C)c1=O)C(C(F)(F)F)(C(F)(F)F)N=C(CCC1CCCCC1)N2	Gal4-VP16 FLuc inconclusive, ELG1 DNA repair inconclusive, MCF10A rerep inconclusive, RORg inh inconclusive
CCOC(=O)NC(N(O)c1cccc(Cl)c1)C(Cl)(Cl)Cl (stereo unspecified)	RORg inh 5.01µM
CCCn1nnc(NC(=S)NC(=O)c2cccs2)n1	Gal4-VP16 FLuc 5.62µM, ELG1 DNA repair inconclusive, RORg inh 2µM (no result: SW480 rereplic)
CC(C)C[C@H](NC(=O)c1[nH]cnc1C(=O)N[C@H](C)c1ccccc1)C(=O)OC(C)(C)C	Gal4-VP16 FLuc 5.6µM, MCF10A rerep inconclusive, RORg inh 5µM, SW480 rereplic inconclusive
COc1ccc([C@@H]2CC(=O)c3c(O)cc(O[C@@H]4O[C@H](CO[C@@H]5O[C@@H](C)[C@H](O)[C@@H](O)[C@H]5O)[C@@H](O)[C@H](O)[C@H]4O)cc3O2)cc1	none (no result: ELG1 DNA repair, MCF10A rerep, SW480 rereplic)
Cc1ccc2nc(-c3ccccn3)c(Nc3ccccc3C)n2c1	MCF10A rerep inconclusive, RORg inh 14.1µM, SW480 rereplic 3.66µM
COc1cc(OC)c(C(=O)N(CCc2ccccc2)Cc2ccccc2)cc1OC	ELG1 DNA repair inconclusive
CC(=O)Nc1cc2cc(NS(=O)(=O)c3ccc(Cl)cc3)ccc2oc1=O	ELG1 DNA repair inconclusive
COc1cc(OC)c(C(=O)OCC(=O)N(Cc2ccccc2)C(C)(C)C)cc1OC	ELG1 DNA repair inconclusive
O=[N+]([O-])c1cccc(NC(=S)Nc2nc(-c3ccc(Cl)cc3Cl)cs2)c1	Gal4-VP16 FLuc 3.16µM, RORg inh 2µM (no result: MCF10A rerep, SW480 rereplic)
Cc1cnn(C(=S)NCc2ccc(Cl)cc2)c1	Gal4-VP16 FLuc 7.1µM, RORg inh 6.3µM, SW480 rereplic inconclusive
O=C(N=C1SC2CS(=O)(=O)CC2N1Cc1ccccc1Cl)C1CC1 (stereo unspecified)	SW480 rereplic inconclusive
N#Cc1c(-c2ccccc2)nc(SCC(=O)N(c2ccccc2)c2ccccc2)[nH]c1=O	none
O=S(=O)([N-]c1nc2ccccc2nc1-[n+]1ccc(CCCc2ccccc2)cc1)c1cccs1	none
CC1=NN(c2nc(-c3ccc(F)cc3)cs2)C(=O)C1	MCF10A rerep inconclusive, RORg inh 12.6µM
CCCCOc1ccc(/C=C/C2=CC(C)(C)NC(=S)N2)cc1OCC	Gal4-VP16 FLuc 1.8µM, MCF10A rerep inconclusive, RORg inh 0.79µM

High-throughput results from PubChem.
